Data on 16 compounds can be found in the supplement of paper PMC11150407.

About 180 (8.6%) of roughly 2,100 compounds showed an effect of 50% or more. For the sample, strong results were picked, then their nearest neighbours and some compounds at random.

The assay relates to MOLM1 and UCSD/AML1 (averaged). The assay is described as follows: cell viability relative to DMSO control (POC); higher = less growth inhibition. The settings on record: 1 µM; 72 h. As to the method: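 Primary viability screen in the 3q26 EVI1-high AML cell lines MOLM1 and UCSD/AML1 (1.5e3 cells/well, 384-well), compounds at 1 uM for 72 h. ATP CellTiter-Glo read-out given as percent of viable cells over DMSO control (POC), averaged over duplicates. DMSO was the negative control and 5 uM etoposide the positive control. This mapping covers the MicroSource Spectrum and Selleck anticancer libraries (drug names).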
For the compound `O=C(O)c1cc(=O)c2cccc(O)c2[nH]1`, the cell viability (usually a read-out of living cells in per cent, often relative to untreated cells) came out at 102%. Then `C[C@H]1O[C@@H](O[C@H]2[C@@H](O)C[C@H](O[C@H]3[C@@H](O)C[C@H](O[C@H]4CC[C@@]5(C)[C@H](CC[C@@H]6[C@@H]5C[C@@H](O)[C@]5(C)[C@@H](C7=CC(=O)OC7)CC[C@]65O)C4)O[C@@H]3C)O[C@@H]2C)C[C@H](O)[C@@H]1O`, with 3.03%; and `C[C@H]1O[C@@H](O[C@H]2[C@@H](O)C[C@H](O[C@H]3[C@@H](O)C[C@H](O[C@H]4CC[C@@]5(C)[C@H](CC[C@@H]6[C@@H]5CC[C@]5(C)[C@@H](C7=CC(=O)OC7)CC[C@]65O)C4)O[C@@H]3C)O[C@@H]2C)C[C@H](O)[C@@H]1O`, with 2.44%.

As for `CO[C@H]1O[C@H](CO)C(O[C@@H]2OC(C(=O)O)[C@@H](O[C@H]3O[C@H](COS(=O)(=O)O)C(O[C@@H]4OC(C(=O)O)[C@@H](O[C@H]5O[C@H](CO)C(O[C@@H]6OC(C(=O)O)[C@@H](O[C@H]7O[C@H](COS(=O)(=O)O)C(O[C@@H]8OC(C(=O)O)=C[C@H](O)C8OS(=O)(=O)O)[C@H](O)[C@H]7NC(C)=O)[C@H](O)[C@H]6O)[C@H](O)[C@H]5NC(C)=O)[C@H](O)[C@H]4O)[C@H](O)[C@H]3NC(C)=O)[C@H](O)[C@H]2O)[C@H](O)[C@H]1NC(C)=O` (stereo partly specified), the cell viability came out at 86.8%. As for `COc1cc(O)c(C(C)=O)c(OC)c1`, the figure is 101%; as for `O=C(/C=C/C(=O)Oc1ccccc1C(=O)O)Oc1ccccc1C(=O)O`, 110%; as for `C[C@H]1C(=O)CC[C@@H]2[C@]1(C)CC[C@H]1[C@@]2(C)CC[C@@]2(C)[C@@H]3CC(C)(C)CC[C@]3(C)CC[C@]12C`, 113%. Then `COc1cc2oc3cc(OC)c(OC)c(CC=C(C)C)c3c(=O)c2c(O)c1CC=C(C)C`, with 99.9%; and `CCCCCC1C(=O)CCC1CC(=O)O` (stereo unspecified), with 86.2%. As for `O=C(O[C@@H]1Cc2c(O)cc(O)cc2O[C@@H]1c1cc(O)c(=O)c2c(O)c(O)cc([C@H]3Oc4cc(O)cc(O)c4C[C@H]3OC(=O)c3cc(O)c(O)c(O)c3)c2c1)c1cc(O)c(O)c(O)c1`, the figure is 108%; as for `Cc1cc(O)c2c(c1)C(=O)c1cccc(O)c1C2=O` [Chrysophanic acid (Chrysophanol)], 93.8%; as for `Cc1cc(O)c2c(c1)C(=O)c1cccc(O)c1C2=O`, 115%. `O=C(O)c1cc(O)c(=O)c2c(O)c(O)ccc2c1`: the cell viability came to 108%. Then `CCC(C)C(NC)C(=O)O` (stereo unspecified), with 118%; and `COC(=O)c1ccc2c(C(=Nc3ccc(N(C)C(=O)CN4CCN(C)CC4)cc3)c3ccccc3)c(O)[nH]c2c1` [BIBF1120 (Vargatef)], with 11.9%. As for `CC(=O)c1ccc[nH]1`, the figure is 92.8%.
